Potency data for 28 molecules are collected here from PubChem BioAssay (NCATS).

Molecules are shown by their SMILES. Inconclusive results are not listed. Unmarked numbers belong to inactive results. Calls of active or inactive are those of the source. Calls follow the shape of the dose curve; as a rule, active = well fitted curve in the direction sought with a large enough effect; inconclusive = small, poorly fitted or top-dose-only effect, or another doubt; inactive = no such curve, though single readings can be large; an effect the other way counts as inactive or inconclusive.

A short description of assay [1]: qHTS for Inhibitors of the Aldehyde Dehydrogenase Family (ALDH1A2, ALDH1A3, ALDH2, ALDH3A1) (AID 2061307). Also: nearly all actives have a fitted effect of over 50% in size. As to Potency: test system not described further here; potency is read from the fitted curve at half-maximal effect.
For assay [2], the target named is Aldehyde dehydrogenase, mitochondrial (Homo sapiens) (UniProt P05091). The assay is described as follows: qHTS for Inhibitors of the Aldehyde Dehydrogenase Family (ALDH2) Primary screen (AID 2061308). Also: nearly all actives have a fitted effect of over 55% in size. Also: potency is read from the fitted curve at half-maximal effect.
Assay [3] has as its target Retinaldehyde dehydrogenase 3 (Homo sapiens) (UniProt P47895). The assay is described as follows: qHTS for Inhibitors of the Aldehyde Dehydrogenase Family (ALDH1A3) Confirmatory screens (AID 2061311). Also: nearly all actives have a fitted effect of over 60% in size. Also: potency is read from the fitted curve at half-maximal effect.
The target in assay [4] is Retinal dehydrogenase 2 (Homo sapiens) (UniProt O94788). Nature of the assay: qHTS for Inhibitors of the Aldehyde Dehydrogenase Family (ALDH1A2) Confirmation screens (AID 2061314). Also: nearly all actives have a fitted effect of over 65% in size. Also: potency is read from the fitted curve at half-maximal effect.
Assay [5] addresses Retinaldehyde dehydrogenase 3 (Homo sapiens) (UniProt P47895). Nature of the assay: qHTS for Inhibitors of the Aldehyde Dehydrogenase Family (ALDH1A3) Primary screen (AID 2061315).
The target in assay [6] is Aldehyde dehydrogenase 1A1 (Homo sapiens) (UniProt P00352). The assay is described as follows: qHTS for Inhibitors of the Aldehyde Dehydrogenase Family (ALDH1A1) Confirmatory screens (AID 2061316). Also: nearly all actives have a fitted effect of over 65% in size. Also: potency is read from the fitted curve at half-maximal effect.
Assay [7] can be described thus: BET inhibitor-based combinations targeting novel dependencies in MECOM-rearranged (r) AML: SET-2 cell line (AID 2202231). Also: potency is read from the fitted curve at half-maximal effect; nearly all actives have a fitted effect of over 35% in size. The following applies: SET-2 AML cells viability, CellTiter-Glo luminescence, 48 h; viability: stronger effect = lower value, concentration not given here. In a few lines: (§1)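 Viability of cells (500 per well) is scored by luminescent CellTiter-Glo at 48 hr post-dosing. Eleven-point titrations are normalized to DMSO and empty controls and reduced to AUC values.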

A short description of assay [8]: BET inhibitor-based combinations targeting novel dependencies in MECOM-rearranged (r) AML: OCI-AML3 cell line (AID 2202232). Also: potency is read from the fitted curve at half-maximal effect; nearly all actives have a fitted effect of over 35% in size. The following applies: Potency: OCI-AML3 viability. The method, boiled down:
as §1

A short description of assay [9]: BET inhibitor-based combinations targeting novel dependencies in MECOM-rearranged (r) AML: MV-4-11 cell line (AID 2202233). Also: potency is read from the fitted curve at half-maximal effect; nearly all actives have a fitted effect of over 45% in size. The method, boiled down:
(§2)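 Using pin-tool transfer, drugs were added in 11 doses to cells (500/well), incubated 48 hr, and assessed with CellTiter-Glo. Z-AUC is a mean-centring transformation applied separately to each screened line.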

Assay [10] can be described thus: BET inhibitor-based combinations targeting novel dependencies in MECOM-rearranged (r) AML: UCSD-AML1 cell line (AID 2202235). Also: potency is read from the fitted curve at half-maximal effect; nearly all actives have a fitted effect of over 40% in size. The method, boiled down:
as §2

Assay [11] in a line: BET inhibitor-based combinations targeting novel dependencies in MECOM-rearranged (r) AML: AML-191 cell line (AID 2202236; also: potency is read from the fitted curve at half-maximal effect; nearly all actives have a fitted effect of over 35% in size). In a few lines: as §1
Assay [12] can be described thus: BET inhibitor-based combinations targeting novel dependencies in MECOM-rearranged (r) AML: AML-194 cell line (AID 2202237; also: potency is read from the fitted curve at half-maximal effect; nearly all actives have a fitted effect of over 40% in size). The method, boiled down: as §1

Turning to `COc1cccc(C2=Nn3c(nnc3-c3ccccc3C)SC2)c1`, the Potency is 2.51 µM (active) in [1], 22.4 µM (active) in assay [3], 17.8 µM (active) in assay [4] and 10.1 µM (active) in assay [6]. Besides, the Potency entry in assay [2] and in assay [5] was “inactive” throughout.

For the molecule `Cc1ccc(CN(C)c2ncnc3ccc(-c4ccc(C#N)n4C)cc23)o1`, the Potency is 3.16 µM (active) in assay [1], 22.4 µM (active) in [3] and 12.7 µM (active) in [6]. The Potency result in assay [2] and in [5] was “inactive” each time.

Take `CN(C)c1ccc(C(=O)NCC(=O)OC(C(=O)Nc2cc(C(F)(F)F)ccc2Cl)c2ccccc2)cc1` (stereo not given): the Potency entry in assay [1], in [2] and in assay [5] was “inactive” each time. In assay [3], the Potency was 11.3 µM (active).

As to `C=C1[C@@H](OC(C)=O)CC[C@@]2(C)[C@@H](OC(C)=O)[C@H](OC(C)=O)C3=C(C)C[C@H](OC(=O)C(C)CC)[C@@H]([C@@H](OC(C)=O)[C@H]12)C3(C)C` (stereo not given in full), the Potency result in [1], in assay [3], in assay [5] and in assay [6] was “inactive” each time. Moreover, the Potency in assay [2] is 2.51 µM (active).

Regarding `Cc1ccc(S(=O)(=O)Nc2cc(C(F)(F)F)ccc2C(=O)Nc2nc(-c3ccccc3)cs2)cc1`, the Potency in [1] is 0.355 µM (active); in assay [7], 14.8 µM (active); in assay [8], 7.42 µM (active); in assay [9] it was 8.33 µM (active); in assay [10], 8.33 µM (active); in assay [11], 5.9 µM (active). In assay [12], the Potency was 9.34 µM (active). For the same molecule, the Potency entry in [2], in assay [3] and in assay [5] was “inactive” throughout.

Regarding `N#Cc1cccnc1SC1=NS(=O)(=O)c2ccccc21`, the Potency in assay [1] is 0.891 µM (active); in [2], 3.16 µM (active); in assay [3], 1.27 µM (active); in assay [6], 0.0712 µM (active).

For `Cc1ccc(CN(C)c2ccc(N3CCN(C)CC3)cc2)cc1`, in assay [1], the Potency entry was “inactive”. Further, the values for the Potency in assay [2], in [3] and in assay [6] were 10 µM (active), 20.1 µM (active) and 2.01 µM (active), respectively.

On to `CN(C)CCCNc1ccc(NC(=O)c2cccs2)cn1`, for which the Potency result in [1], in assay [2] and in assay [5] was “inactive” each time. The Potency in [4] is 5.65 µM (active).

For `CNC(=O)C1CCN(c2nc(-c3ccc(Br)cc3)cs2)CC1`, the Potency in assay [1] was 12.6 µM (active). For the same molecule, the Potency result in assay [2], in assay [3] and in assay [5] was “inactive” in each case.

Regarding `Nc1ccccc1OC1=NS(=O)(=O)c2ccccc21`, the Potency entry in [1], in assay [4] and in [5] was “inactive” throughout. The Potency in assay [2] was 2.51 µM (active).

Regarding `Cc1ccc2nc3sc(C(=O)N4CCCCC4)cc3cc2c1`, the Potency in assay [1] is 11.3 µM (active); in assay [3], 12.7 µM (active). Further, the Potency entry in assay [2] and in [5] was “inactive” throughout.

As to `COc1ccc(C2Nc3ccccc3C(=O)N2Cc2ccc(CNC(=O)CO)cc2)cc1COc1ccc(NC(C)=O)cc1` (stereo not given), the results for the Potency in assay [1] and in assay [4] were 4.49 µM (active) and 12.7 µM (active), respectively. In addition, the Potency entry in [2] and in assay [5] was “inactive” each time.

Take `COc1cc2ncnc(N(C)Cc3csc(C)n3)c2cc1-c1ccc2c(c1)OCO2`: the Potency entry in [1], in [2], in [4] and in assay [5] was “inactive” throughout.

For the molecule `CCCCN1C(=O)c2ccccc2NC1c1ccc(OC)c(COc2ccc(NC(C)=O)cc2)c1` (stereo not given), the values for the Potency in assay [1] and in [3] were 7.12 µM (active) and 12.6 µM (active), respectively. The Potency result in [2] and in [5] was “inactive” in each case.

For the molecule `O=C(Nc1nc(-c2ccccc2)cs1)c1ccncc1NS(=O)(=O)c1ccc(Cl)cc1`, the figures for the Potency in assay [1] and in [4] were 25.2 µM (active) and 10.1 µM (active), respectively. Further, the Potency result in [2] and in [5] was “inactive” each time.

`Nc1ccc(Nc2cc(O)c3ncccc3c2)cc1`: the Potency result in [1] and in assay [2] was “inactive” in each case. The Potency in assay [3] is 0.712 µM (active); in [6], 14.2 µM (active).

As for `Cc1ccc(-c2cnn(CC(=O)NCCc3ccccc3)c(=O)c2)cc1`, the Potency in assay [1] was 12.7 µM (active); in assay [3], 14.1 µM (active). For the same molecule, the Potency result in [2] and in assay [5] was “inactive” each time.

Regarding `CN1C(=O)Cc2cc([S+](=O)([O-])N3CCN([S+](=O)([O-])c4c(F)cccc4F)CC3)ccc21`, the Potency result in assay [1], in assay [2], in assay [3] and in assay [5] was “inactive” throughout.

In the case of `COc1ccc(C2Nc3ccccc3C(=O)N2Cc2ccncc2)cc1COc1ccc(NC(C)=O)cc1` (stereo not given), the Potency in assay [1] is 3.57 µM (active); in [4] it was 5.04 µM (active). Also, the Potency result in assay [2] and in assay [5] was “inactive” in each case.

On to `N#Cc1nc(Nc2ccc3ccccc3c2)nc(NC2CCCC2)n1`, for which the Potency entry in assay [1], in assay [2] and in [5] was “inactive” throughout. Further, the Potency in assay [4] was 22.5 µM (active).

As for `NC(=O)C1CCN(c2nccc(-c3ccc4c(c3)OCCCO4)n2)CC1`, the Potency entry in [1], in [2] and in assay [5] was “inactive” each time. Also, the Potency was 12.7 µM (active) in [3] and 11.3 µM (active) in assay [6].

With `N#Cc1cnc(NS(=O)(=O)c2ccc(NC(=O)Cc3ccc(Cl)c(Cl)c3)cc2)s1`, the Potency in assay [1] was 25.2 µM (active). Besides, the Potency result in [2], in assay [3], in [5] and in [6] was “inactive” throughout.

For the molecule `CN(C)[C@H]1CCN(c2cccc(Nc3nn4c(=O)c5ccccc5nc4s3)c2)C1`, the Potency entry in assay [1], in assay [2] and in assay [5] was “inactive” each time. In addition, the Potency in assay [3] is 3.18 µM (active); in [6], 5.04 µM (active).

As for `COc1ccc(C2Nc3ccccc3C(=O)N2Cc2ccc(-c3ccccc3)cc2)cc1COc1ccc(NC(C)=O)cc1` (stereo not given), the Potency is 1.79 µM (active) in assay [1] and 11.2 µM (active) in assay [3]. For the same molecule, the Potency result in [2] and in assay [5] was “inactive” each time.

With `O=C([C@@H]1CCCN(c2ccc3[nH]c(C4(n5cc(Cl)cn5)CC4)nc3n2)C1)N1CCCC1`, the Potency entry in assay [1], in assay [2], in [3], in [5] and in [6] was “inactive” each time.

In the case of `c1csc(CNc2ccc(N3CCOCC3)cc2)c1`, the Potency entry in assay [1] and in assay [2] was “inactive” each time. Further, the Potency in assay [4] was 22.5 µM (active).

Consider `N#Cc1c(-c2cccc(Cl)c2)no[n+]1[O-]`, for which the Potency was 12.7 µM (active) in assay [1], 8.91 µM (active) in [2] and 5.04 µM (active) in assay [4]. Moreover, the Potency entry in assay [5] is “inactive”.

As to `CC(C)(Nc1nc(-c2ccccc2C(F)(F)F)nc2ccccc12)c1ccc(-c2cccc(C(F)(F)F)c2)cc1`, the Potency entry in assay [1], in [2], in assay [3] and in [5] was “inactive” in each case.
